A short description of experiment [1]: BSK_4H_Eotaxin3: BioMAP Diversity Plus: 4H Assay for Eotaxin 3 Biomarker Activity (AID 2283000).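 Also: CCL26 protein level quantified by ELISA in parallel with SRB cytotoxicity check.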 To be noted: primary human endothelial cells (HUVEC); actives raise or lower the signal. The method, boiled down:
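HUVEC, 24 h post-dose, ELISA for Eotaxin-3/CCL26. Gain or loss of signal fitted bidirectionally vs DMSO baseline.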

Experiment [2] deals with human Peroxisome Proliferator-activated Receptor alpha (PPARa), PPARA (gene 5465) (UniProt Q07869). In words: ATG_PPARa_TRANS: Attagene TRANS-FACTORIAL HepG2 Assay for human Peroxisome Proliferator-activated Receptor alpha (PPARa) (AID 2283001; active = hit-call score of the fitted dose curve at least 0.9, where 1 is the maximum). In short, it runs like this: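 Gain-of-signal endpoint: reporter mRNA induction relative to DMSO, detected by fluorescent RT-PCR and capillary electrophoresis. HepG2 cells transiently carried GAL4-UAS-driven reporter units plus NR-Gal4 fusion; exposure lasted 24 h.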

Experiment [3] is described as follows: BSK_3C_Proliferation: Cell Proliferation Assessment in the BioMAP Diversity Plus: 3C Assay (AID 2283006).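 As to AC50: potency may reflect either rise or fall in cell number versus DMSO.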 To be noted: primary human endothelial cells (HUVEC). In short, it runs like this:
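Read-out is total protein by SRB absorbance at 560 nm, taken as a proxy for relative cell number. Primary human umbilical vein endothelium cultured below confluence was dosed for 48 h, TCA-fixed and SRB-stained; curves were fitted bidirectionally versus DMSO.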

Experiment [4] deals with Nuclear receptor subfamily 1 group I member 2 (Homo sapiens) (UniProt O75469). In words: ATG_PXR_TRANS: Attagene TRANS-FACTORIAL HepG2 Assay for human Pregnane X Receptor (PXR) (AID 2283008; active = hit-call score of the fitted dose curve at least 0.9, where 1 is the maximum). In short, it runs like this: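 Fluorescence intensity of FAM-labelled, HpaI-digested reporter amplicons, separated by capillary electrophoresis, quantifies induction. HepG2 cells with PXR-Gal4 trans-reporter system were exposed 24 h; DMSO defines baseline.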

Experiment [5] has as its target human RAR-related Orphan Receptor gamma (RORg), RORC (gene 6097) (UniProt P51449). In words: ATG_RORg_TRANS: Attagene TRANS-FACTORIAL HepG2 Assay for human RAR-related Orphan Receptor gamma (RORg) (AID 2283011; active = hit-call score of the fitted dose curve at least 0.9, where 1 is the maximum). In short, it runs like this:
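Readout: reporter transcript induction (RT-PCR, fluorescent primer extension, capillary electrophoresis) after 24 h compound exposure of transiently transfected HepG2 cells carrying a RORg-Gal4 chimera and GAL4-UAS reporters; DMSO served as baseline, with increasing signal fitted.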

In experiment [6] the target is Retinoic acid receptor RXR-alpha (Homo sapiens) (UniProt P19793). In words: ATG_RXRa_TRANS: Attagene TRANS-FACTORIAL HepG2 Assay for human Retinoid X Receptor alpha (RXRa) (AID 2283012; active = hit-call score of the fitted dose curve at least 0.9, where 1 is the maximum). The method, boiled down: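 Transient transfection of human HepG2 with multiple GAL4-UAS reporter constructs; 24 h compound exposure; total RNA isolated, reverse-transcribed, PCR-amplified, 6-FAM labelled, HpaI-cut, resolved by capillary electrophoresis. Positive-direction fit versus DMSO.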

Experiment [7] has as its target human Retinoid X Receptor beta (RXRb), RXRB (gene 6257) (UniProt P28702). In words: ATG_RXRb_TRANS: Attagene TRANS-FACTORIAL HepG2 Assay for human Retinoid X Receptor beta (RXRb) (AID 2283013; active = hit-call score of the fitted dose curve at least 0.9, where 1 is the maximum). In short, it runs like this:
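Transfect HepG2 with GAL4-UAS multi-reporter constructs (chimeric NR-Gal4, TRANS format); dose compound 24 h; isolate RNA, RT-PCR, FAM primer extension, HpaI digest; quantify by capillary electrophoresis; positive direction vs DMSO.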

Read-out in experiment [8]: E-selectin (Homo sapiens) (UniProt P16581)
In words: BSK_3C_Eselectin: BioMAP Diversity Plus: 3C Assay for Eselectin Biomarker Activity (AID 2283015).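 As to outcome: cell surface E-selectin protein quantified by ELISA 24 h after dosing.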 To be noted: primary human endothelial cells (HUVEC); actives raise or lower the signal. In short, it runs like this: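 Primary human umbilical vein endothelial cells (3C system) were dosed with chemical and cell-surface E-selectin measured by ELISA 24 h later. Bidirectional curve fitting used DMSO as negative control and baseline.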

Read-out in experiment [9]: Monocyte Chemoattractant Protein-1 (MCP1), CCL2 (gene 6347)
In words: BSK_3C_MCP1: BioMAP Diversity Plus: 3C Assay for Monocyte Chemoattractant Protein-1 (MCP1) Biomarker Activity (AID 2283017). To be noted: primary human endothelial cells (HUVEC); actives raise or lower the signal. In short, it runs like this:
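Primary human umbilical vein endothelial cells (3C system) were exposed to test chemical for 24 h, after which MCP-1 was quantified by ELISA. Activity was fitted bidirectionally against DMSO as negative control and baseline.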

Read-out in experiment [10]: Monocyte Chemoattractant Protein-1 (MCP1), CCL2 (gene 6347)
In words: BSK_4H_MCP1: BioMAP Diversity Plus: 4H Assay for Monocyte Chemoattractant Protein-1 (MCP1) Biomarker Activity (AID 2283018). To be noted: primary human endothelial cells (HUVEC); actives raise or lower the signal. The method, boiled down:
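ELISA read-out of MCP-1 from human vascular endothelial primary cells taken at 24 hours after compound exposure. Activity was fitted in both directions relative to DMSO, which served as negative control.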

Read-out in experiment [11]: Human Leukocyte Antigen - DR isotype (HLADR), HLA-DRA (gene 3122)
In words: BSK_3C_HLADR: BioMAP Diversity Plus: 3C Assay for Human Leukocyte Antigen - DR isotype (HLADR) Biomarker Activity (AID 2283019).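 As to outcome: ELISA of cell-surface HLA-DR on HUVEC 24 h after dosing.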 To be noted: primary human endothelial cells (HUVEC); actives raise or lower the signal. The method, boiled down:
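Primary human umbilical vein endothelial cells (3C system) were dosed with compound and cell-surface HLA-DR was quantified by ELISA at 24 h. Activity was fitted bidirectionally against DMSO as negative control and baseline.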

Read-out in experiment [12]: Interleukin-8 (IL8), CXCL8 (gene 3576)
In words: BSK_3C_IL8: BioMAP Diversity Plus: 3C Assay for Interleukin-8 (IL8) Biomarker Activity (AID 2283020). To be noted: primary human endothelial cells (HUVEC); actives raise or lower the signal. In short, it runs like this: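 ELISA read-out of IL-8 from human umbilical vein endothelium, measured 24 h after chemical dosing. Activity is expressed relative to DMSO negative control, with both increases and decreases fitted.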

Experiment [13] deals with human RAR-related Orphan Receptor beta (RORb), RORB (gene 6096) (UniProt Q92753). In words: ATG_RORb_TRANS: Attagene TRANS-FACTORIAL HepG2 Assay for human RAR-related Orphan Receptor beta (RORb) (AID 2283010; active = hit-call score of the fitted dose curve at least 0.9, where 1 is the maximum). In short, it runs like this:
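Readout is reporter-gene mRNA induction, detected as fluorescence after RT-PCR and capillary electrophoresis, fitted for gain of signal against DMSO controls. Transiently transfected HepG2 liver cells carrying GAL4-UAS reporter constructs were treated for 24 hours.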

The target in experiment [14] is human Retinoic Acid Receptor beta (RARb), RARB (gene 5915) (UniProt P10826). In words: ATG_RARb_TRANS: Attagene TRANS-FACTORIAL HepG2 Assay for human Retinoic Acid Receptor beta (AID 2283004; active = hit-call score of the fitted dose curve at least 0.9, where 1 is the maximum). In short, it runs like this:
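HepG2 cells transiently transfected with multiplexed GAL4-UAS reporter units expressing chimeric NR–Gal4 fusions; 24 h compound exposure. Reporter mRNA quantified by RT-PCR, 6-FAM labelling, HpaI digestion and capillary electrophoresis; gain-of-signal fitted against DMSO baseline.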

The target in experiment [15] is human Retinoic Acid Receptor gamma (RARg), RARG (gene 5916) (UniProt P13631). In words: ATG_RARg_TRANS: Attagene TRANS-FACTORIAL HepG2 Assay for human Retinoic Acid Receptor gamma (RARg) (AID 2283009; active = hit-call score of the fitted dose curve at least 0.9, where 1 is the maximum). In short, it runs like this:
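Transient transfection of HepG2 with multi-reporter constructs, then 24 h chemical treatment. Total RNA isolated, reverse-transcribed, PCR-amplified, fluorescently labelled and resolved by capillary electrophoresis; activity scored as mRNA induction versus DMSO.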

Read-out in experiment [16]: Interleukin-1 alpha (IL1a), IL1A (gene 3552)
In words: BSK_BE3C_IL1a: BioMAP Diversity Plus: BE3C Assay for Interleukin-1 alpha (IL1a) Biomarker Activity (AID 2283016). To be noted: primary human bronchial epithelial cells; actives raise or lower the signal. In short, it runs like this:
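BE3C primary human bronchial epithelium; cpd 24 h; IL-1a by ELISA; bidirectional fit vs DMSO; parallel SRB (0.1% SRB, 10% TCA fix, 560 nm) for cytotoxicity.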

In experiment [17] the target is Retinoic acid receptor alpha (Homo sapiens) (UniProt P10276). In words: ATG_RARa_TRANS: Attagene TRANS-FACTORIAL HepG2 Assay for human Retinoic Acid Receptor alpha (RARa) (AID 2283005; active = hit-call score of the fitted dose curve at least 0.9, where 1 is the maximum;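 also: potency for increased reporter signal meaning RARa activation over DMSO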). In short, it runs like this:
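HepG2 cells transiently transfected with multiple reporter units expressing chimeric RARα-GAL4 fusion, with GAL4-UAS-driven reporters. After 24 h compound exposure, reporter mRNA induction quantified by RT-PCR and capillary electrophoresis with fluorescent labeling; gain-of-signal fitted relative to DMSO control.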

Results filed as inconclusive are left out. Activity calls are given as the source filed them. The calls were made as follows, unless noted: active = hit-call score of the fitted dose curve at least 0.9, where 1 is the maximum; inactive = score below 0.9.

Chain of human Retinoic Acid Receptor gamma (RARg), RARG (gene 5916) (P13631 whole entry, looked up): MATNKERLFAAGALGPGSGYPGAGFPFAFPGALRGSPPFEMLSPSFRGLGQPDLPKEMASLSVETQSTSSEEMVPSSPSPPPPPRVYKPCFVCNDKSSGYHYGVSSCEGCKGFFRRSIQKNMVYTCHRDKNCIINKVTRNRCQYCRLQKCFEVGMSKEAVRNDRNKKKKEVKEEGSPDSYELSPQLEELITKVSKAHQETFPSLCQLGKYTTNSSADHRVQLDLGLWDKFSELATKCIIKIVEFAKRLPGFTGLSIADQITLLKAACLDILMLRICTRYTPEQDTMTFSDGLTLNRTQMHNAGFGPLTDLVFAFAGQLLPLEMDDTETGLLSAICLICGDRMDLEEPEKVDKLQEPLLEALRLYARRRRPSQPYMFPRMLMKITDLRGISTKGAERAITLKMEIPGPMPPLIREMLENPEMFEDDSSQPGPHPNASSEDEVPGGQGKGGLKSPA
Chain of human RAR-related Orphan Receptor gamma (RORg), RORC (gene 6097) (P51449 whole entry, looked up, the tested form may be a part): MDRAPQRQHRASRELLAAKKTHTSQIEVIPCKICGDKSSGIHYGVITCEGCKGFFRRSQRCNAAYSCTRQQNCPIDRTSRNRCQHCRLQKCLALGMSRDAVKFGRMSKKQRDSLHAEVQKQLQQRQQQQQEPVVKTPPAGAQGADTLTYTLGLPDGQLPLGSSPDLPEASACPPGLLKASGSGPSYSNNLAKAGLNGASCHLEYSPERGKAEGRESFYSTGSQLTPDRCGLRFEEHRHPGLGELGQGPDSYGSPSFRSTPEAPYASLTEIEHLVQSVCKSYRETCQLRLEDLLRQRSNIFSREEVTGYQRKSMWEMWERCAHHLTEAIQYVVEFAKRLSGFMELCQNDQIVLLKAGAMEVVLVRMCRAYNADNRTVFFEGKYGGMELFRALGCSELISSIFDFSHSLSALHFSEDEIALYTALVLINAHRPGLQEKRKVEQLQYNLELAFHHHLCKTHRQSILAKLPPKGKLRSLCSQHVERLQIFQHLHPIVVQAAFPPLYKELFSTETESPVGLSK
Chain of Retinoic acid receptor RXR-alpha (Homo sapiens) (P19793 whole entry, looked up, the tested form may be a part): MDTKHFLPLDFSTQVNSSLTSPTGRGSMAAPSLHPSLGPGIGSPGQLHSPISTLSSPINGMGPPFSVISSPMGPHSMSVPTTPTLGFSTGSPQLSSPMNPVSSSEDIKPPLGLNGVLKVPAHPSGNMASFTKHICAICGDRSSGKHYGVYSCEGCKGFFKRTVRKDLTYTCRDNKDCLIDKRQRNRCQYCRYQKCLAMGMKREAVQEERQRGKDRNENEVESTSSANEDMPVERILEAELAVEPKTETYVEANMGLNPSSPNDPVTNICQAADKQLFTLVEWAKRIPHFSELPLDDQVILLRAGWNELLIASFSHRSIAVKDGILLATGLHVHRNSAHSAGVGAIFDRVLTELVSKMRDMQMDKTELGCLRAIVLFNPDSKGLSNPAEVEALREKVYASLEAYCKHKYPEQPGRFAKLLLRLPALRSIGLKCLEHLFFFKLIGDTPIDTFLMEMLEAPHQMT
Chain of human RAR-related Orphan Receptor beta (RORb), RORB (gene 6096) (Q92753 whole entry, looked up, the tested form may be a part): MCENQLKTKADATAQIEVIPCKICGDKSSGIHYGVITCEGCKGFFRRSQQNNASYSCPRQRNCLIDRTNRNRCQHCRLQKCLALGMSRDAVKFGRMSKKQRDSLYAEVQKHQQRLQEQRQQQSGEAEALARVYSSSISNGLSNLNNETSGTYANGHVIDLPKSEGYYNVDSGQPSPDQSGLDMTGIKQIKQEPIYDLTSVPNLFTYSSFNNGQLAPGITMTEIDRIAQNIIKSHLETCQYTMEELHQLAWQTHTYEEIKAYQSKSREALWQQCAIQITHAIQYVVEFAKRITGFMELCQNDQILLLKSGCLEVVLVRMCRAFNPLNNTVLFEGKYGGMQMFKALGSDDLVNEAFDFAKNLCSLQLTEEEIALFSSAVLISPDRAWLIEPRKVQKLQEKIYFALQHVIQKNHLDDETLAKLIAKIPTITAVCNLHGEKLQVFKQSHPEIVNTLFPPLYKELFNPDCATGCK
Chain of Nuclear receptor subfamily 1 group I member 2 (Homo sapiens) (O75469 whole entry, looked up, the tested form may be a part): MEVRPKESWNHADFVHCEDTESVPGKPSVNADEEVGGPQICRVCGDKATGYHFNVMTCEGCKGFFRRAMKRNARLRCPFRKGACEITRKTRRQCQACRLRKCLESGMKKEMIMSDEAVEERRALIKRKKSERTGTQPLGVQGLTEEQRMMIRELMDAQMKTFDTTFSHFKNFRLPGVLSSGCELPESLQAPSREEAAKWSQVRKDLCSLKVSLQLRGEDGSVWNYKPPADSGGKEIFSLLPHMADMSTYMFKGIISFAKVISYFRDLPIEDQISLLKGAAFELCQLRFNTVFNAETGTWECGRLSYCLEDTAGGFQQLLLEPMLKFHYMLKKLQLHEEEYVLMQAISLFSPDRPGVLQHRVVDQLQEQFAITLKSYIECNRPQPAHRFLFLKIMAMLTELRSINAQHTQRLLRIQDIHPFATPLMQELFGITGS
Chain of E-selectin (Homo sapiens) (P16581 whole entry, looked up): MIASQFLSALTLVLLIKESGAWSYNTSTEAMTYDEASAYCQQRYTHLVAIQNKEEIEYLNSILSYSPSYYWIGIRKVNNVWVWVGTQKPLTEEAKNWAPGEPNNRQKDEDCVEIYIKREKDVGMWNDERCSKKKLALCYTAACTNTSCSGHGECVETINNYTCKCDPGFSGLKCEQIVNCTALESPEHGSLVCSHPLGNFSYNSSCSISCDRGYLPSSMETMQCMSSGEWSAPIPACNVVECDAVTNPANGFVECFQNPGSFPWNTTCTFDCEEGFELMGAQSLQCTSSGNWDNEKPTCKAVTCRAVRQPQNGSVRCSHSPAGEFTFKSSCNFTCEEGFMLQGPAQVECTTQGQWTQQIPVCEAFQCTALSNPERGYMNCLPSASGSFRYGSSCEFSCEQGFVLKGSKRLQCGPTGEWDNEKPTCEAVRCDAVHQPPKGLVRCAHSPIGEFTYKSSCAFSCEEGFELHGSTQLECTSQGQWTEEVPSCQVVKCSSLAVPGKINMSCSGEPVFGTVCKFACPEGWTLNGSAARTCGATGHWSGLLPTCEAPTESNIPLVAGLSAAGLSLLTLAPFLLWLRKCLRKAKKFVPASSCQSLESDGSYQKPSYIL
Chain of human Retinoid X Receptor beta (RXRb), RXRB (gene 6257) (P28702 whole entry, looked up, the tested form may be a part): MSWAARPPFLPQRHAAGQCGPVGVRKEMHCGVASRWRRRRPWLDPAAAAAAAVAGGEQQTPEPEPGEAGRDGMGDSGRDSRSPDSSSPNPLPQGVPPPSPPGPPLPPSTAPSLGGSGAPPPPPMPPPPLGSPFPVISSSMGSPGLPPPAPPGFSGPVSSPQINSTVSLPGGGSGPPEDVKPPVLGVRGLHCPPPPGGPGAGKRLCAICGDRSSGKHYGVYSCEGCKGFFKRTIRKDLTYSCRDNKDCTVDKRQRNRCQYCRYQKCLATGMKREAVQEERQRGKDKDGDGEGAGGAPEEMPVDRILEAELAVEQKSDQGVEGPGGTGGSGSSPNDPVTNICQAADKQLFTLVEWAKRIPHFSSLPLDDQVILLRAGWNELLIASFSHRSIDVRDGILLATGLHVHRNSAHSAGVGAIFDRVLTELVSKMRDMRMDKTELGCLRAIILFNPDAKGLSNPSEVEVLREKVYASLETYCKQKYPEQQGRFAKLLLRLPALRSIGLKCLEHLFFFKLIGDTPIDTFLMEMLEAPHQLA
Chain of human Retinoic Acid Receptor beta (RARb), RARB (gene 5915) (P10826 whole entry, looked up, the tested form may be a part): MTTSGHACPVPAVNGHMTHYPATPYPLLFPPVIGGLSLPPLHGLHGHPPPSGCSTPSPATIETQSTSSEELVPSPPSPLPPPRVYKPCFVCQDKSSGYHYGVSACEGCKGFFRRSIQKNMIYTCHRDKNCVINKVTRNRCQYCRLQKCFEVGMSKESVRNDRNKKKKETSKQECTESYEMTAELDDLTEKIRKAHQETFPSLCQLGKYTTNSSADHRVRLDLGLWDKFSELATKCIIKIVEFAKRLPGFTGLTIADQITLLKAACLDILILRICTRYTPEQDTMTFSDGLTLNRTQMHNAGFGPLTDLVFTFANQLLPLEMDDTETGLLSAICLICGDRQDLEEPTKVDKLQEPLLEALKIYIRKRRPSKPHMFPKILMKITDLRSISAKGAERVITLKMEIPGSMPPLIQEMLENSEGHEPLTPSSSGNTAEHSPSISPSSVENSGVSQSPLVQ
Chain of human Peroxisome Proliferator-activated Receptor alpha (PPARa), PPARA (gene 5465) (Q07869 whole entry, looked up, the tested form may be a part): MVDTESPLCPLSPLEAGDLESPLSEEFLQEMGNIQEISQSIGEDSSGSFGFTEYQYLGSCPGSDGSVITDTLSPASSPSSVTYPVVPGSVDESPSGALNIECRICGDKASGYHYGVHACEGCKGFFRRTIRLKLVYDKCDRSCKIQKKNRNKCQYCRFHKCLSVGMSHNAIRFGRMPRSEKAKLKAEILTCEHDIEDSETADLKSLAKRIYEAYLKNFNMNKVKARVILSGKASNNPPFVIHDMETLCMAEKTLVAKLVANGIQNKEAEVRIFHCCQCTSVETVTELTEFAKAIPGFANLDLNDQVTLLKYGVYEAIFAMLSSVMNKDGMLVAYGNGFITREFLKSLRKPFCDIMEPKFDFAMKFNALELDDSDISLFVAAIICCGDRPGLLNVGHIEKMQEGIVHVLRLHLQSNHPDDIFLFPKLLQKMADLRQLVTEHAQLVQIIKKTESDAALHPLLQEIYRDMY
Chain of Retinoic acid receptor alpha (Homo sapiens) (P10276 whole entry, looked up, the tested form may be a part): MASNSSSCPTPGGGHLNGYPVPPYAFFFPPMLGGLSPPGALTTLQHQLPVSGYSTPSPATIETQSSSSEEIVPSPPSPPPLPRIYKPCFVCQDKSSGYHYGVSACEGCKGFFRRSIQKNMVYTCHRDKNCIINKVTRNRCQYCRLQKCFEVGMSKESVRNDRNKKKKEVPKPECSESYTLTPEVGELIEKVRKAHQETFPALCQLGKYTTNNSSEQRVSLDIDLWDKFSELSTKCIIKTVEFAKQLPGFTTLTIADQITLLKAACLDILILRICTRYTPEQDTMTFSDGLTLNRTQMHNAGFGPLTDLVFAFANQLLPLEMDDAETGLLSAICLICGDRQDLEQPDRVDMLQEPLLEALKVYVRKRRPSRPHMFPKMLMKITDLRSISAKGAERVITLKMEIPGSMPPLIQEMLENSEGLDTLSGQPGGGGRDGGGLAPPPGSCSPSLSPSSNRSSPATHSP

With `CS(=O)(=O)c1ccc(C(=O)C2C(=O)CCCC2=O)c([N+](=O)[O-])c1`, the outcome in experiment [1], in experiment [2], in experiment [3], in experiment [4], in experiment [5] and in experiment [6] was inactive. The outcome in experiment [7], in experiment [8], in experiment [9], in experiment [10], in experiment [11] and in experiment [12] was inactive.
Usually AC50 stands for the concentration giving half of the maximal activity seen. As for `COC(=O)NC(=S)Nc1ccccc1NC(=S)NC(=O)OC`, the outcome in experiment [1], in experiment [4], in experiment [13], in [6], in experiment [9] and in [12] was inactive. For the same compound, the AC50 is 5.15 µM (active) in experiment [8], 5.32 µM (active) in experiment [10] and 14.2 µM (active) in experiment [11].
For `CSC(=O)c1c(C(F)F)nc(C(F)(F)F)c(C(=O)SC)c1CC(C)C`, the result in experiment [1], in [14], in [15], in experiment [13], in experiment [5] and in [6] was inactive. For the same compound, the result in [8] and in experiment [16] was inactive. The AC50 was 1.66 µM (active) in experiment [4]; 15.1 µM (active) in [7]; 31.2 µM (active) in experiment [9]; 20 µM (active) in experiment [10]; 31.1 µM (active) in experiment [11]; 32.4 µM (active) in [12].
As for `CC(C)(C)C(=O)C(Oc1ccc(Cl)cc1)n1cncn1` (configuration not stated), the result in experiment [1], in [14], in experiment [3], in experiment [15], in experiment [6] and in experiment [7] was inactive. Besides, the result in [8], in experiment [16], in experiment [9], in experiment [10] and in experiment [12] was inactive. For the same compound, the half-maximal activity concentration (AC50) in [17] is 50 µM (active); in experiment [4], 19.9 µM (active); in [11], 31.4 µM (active).
Regarding `COC(=O)N(C(=O)N1CO[C@@]2(C(=O)OC)Cc3cc(Cl)ccc3C2=N1)c1ccc(OC(F)(F)F)cc1`, the outcome in experiment [1], in [15], in experiment [13], in experiment [5], in [6] and in [7] was inactive. Further, the result in [8], in [9], in experiment [11] and in experiment [12] was inactive. In addition, the AC50 in [3] is 5.55 µM (active); in experiment [4] it was 5.9 µM (active); in experiment [10] it was 6.07 µM (active).

Source of the values: PubChem BioAssay (EPA / NIEHS).
